Laboratory results as given in the supplement of paper PMC6555819.

The sequences below were run on RARb homodimer (NR concentration 270 nM) (assay: PBM binding z-score (relative to random genomic background probes); higher = stronger binding; sequences stand for … in GC…GCGATTGACAGCGTAGAATGAAGG).
How it was run: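 Custom Agilent 4×180K protein-binding microarrays carried double-stranded probes, each with a 34-nt variable region. These regions held direct-repeat seeds, single-nucleotide variants, half-site ablations and random human genomic background sequences. Ligand-free nuclear receptor dimers were incubated on the arrays for 1 h, antibodies against each partner (one per run) detected binding, and scanned fluorescence was regression-normalized. Binding z-scores take the random background probes as reference.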
With CCTTACGGGTCACTGACAGGTTAAAGCATTTGGA the PBM binding z-score was 3.06. In the case of GATACAGGGACAAGGCCAGAGTACGCGTATTGAT, the PBM binding z-score was 0.843. With CGTCCTAGGTCAAGGTCAGTGAAAGAGACTCGAA the PBM binding z-score was 4.34. CCTACTGAGCCAAAGGTCATTGATTCCAATGCTC was tested, and the PBM binding z-score was 4.56. CATACAGGGTCAGCCAGGCCAGAGTAGGGACGGC showed a PBM binding z-score of 3.14. With GGAATGAGGGCAAAGTTGATAGCATCTGTCGACG the PBM binding z-score was 1.42. CCGAGTAGGTTATCGGGCATTCAGGCAACGGTGA showed a PBM binding z-score of 0.614. In the case of TAATATAGGTAAATGCTAGGTGAAAGTCCGATCT, the PBM binding z-score was 0.28. In the case of CCTTACGGGTCACGATGTTATAGCACGACGAGCG, the PBM binding z-score was 3.21. GCAGACAGCTGAAACGCAGGTAACTCAGGGTGGC gave a PBM binding z-score of -0.98. TCAATGAGGTTATAAGATCAGGGAACGTTGCAAA was tested, and the PBM binding z-score was 0.57. CCTAACGGGTCACTGACAGGTTATAGCATTTGGA gave a PBM binding z-score of 2.94. CGTCCAAAGTCAATGCTAGGTCAGTGAAAGCATT showed a PBM binding z-score of 2.39. Work on TCATATAGGTAAACAGGTGAAAGTTCGTAAGTTA yielded a PBM binding z-score of 1.49. For ACAGACAGGTAATGAAGGTAACTCAGGCTATCAT, the PBM binding z-score was 0.185. With TCAGACAGGTGAAGGTAATTCAGGTACGCAGTCG the PBM binding z-score was 0.916. CGAACTAGGTCAAGAGGTCAAAGTCCGCTTCCCG showed a PBM binding z-score of 5.66. With CCTCGGAGGACAACAGGAGGTCGGAGCTGCCAGA the PBM binding z-score was 1.42. Sequence AGAATGAGGTTATACGTAGATCAGGAAAGAAAGT has a PBM binding z-score of 0.817. GCGACTGGGTCAAAGCAGGTTACCATAAGGTTGG was tested, and the PBM binding z-score was 2.76. For CATACAGGGTCAGGTAGGCCAGAGTAGGGACGGC, the PBM binding z-score was 3. In the case of TCTAGTTGGTCACGGAGGCCACACACGACGGGTA, the PBM binding z-score was 2.01. ACAGACAGGTGATGAAGGTAAGTCAGGCTATCAT showed a PBM binding z-score of 0.406. Sequence GCTTGTAGATCTAGGTTAAGAAAGACTAAGCTAA has a PBM binding z-score of -0.325. Sequence ACAGACAGGTGATGAAGGTAACACAGGCTATCAT has a PBM binding z-score of 0.929. Work on GCGACTGGGGCATCAGCAGGTTACCCTAACTTAA yielded a PBM binding z-score of 0.901. With CGTCCAAGGTCAGCAGGTCTGTGAAAGCGACGTG the PBM binding z-score was 3.23. Work on ATCTCTAGGAAAGACTCAGTTCAGTGAAGAACGC yielded a PBM binding z-score of 0.415. CAAACTCGGTCACCGGAAGGTCAAAGTCCGCATG showed a PBM binding z-score of 5.22. TCATATACGTAAACAGGTGAAAGTCCGTAAGTTA showed a PBM binding z-score of 0.865. Work on ATATGTAGGTTAGCTGGGGTGATTCAGACTAGGC yielded a PBM binding z-score of 1.08. GCTGCTAGGTCAACTGATGGTCTGCTAAAGCTCG showed a PBM binding z-score of 3.12. TCTATTATTTGAAGGGCAACCGACGAGTCCGTTT was tested, and the PBM binding z-score was 1.34. AGAATGCGGTTACCAAAGATCAGGGAAACGCTTG was tested, and the PBM binding z-score was -0.737. In the case of ATACCAAGGTGATCGGGAGGTCGTTGATACTAAC, the PBM binding z-score was 1.96. In the case of ATTCAAAGTTCATCTAGGTAACGTAAGATATGCT, the PBM binding z-score was 3.89. Work on CCTCGGAGGACAACAGGGGGTCAGAGCTGCCAGA yielded a PBM binding z-score of 3.52. With TCTATTAGTTGAAGGGCAACTGACGAGTCCGTTT the PBM binding z-score was 1.26. For CCTAGCAGGCCATGGTCACTCAAGCATTTCGCTT, the PBM binding z-score was 0.33. In the case of TCTGCTAGGTCAACGATGGTCAACTAATCTGCTA, the PBM binding z-score was 3.58.
